In PubChem BioAssay (NCATS):
Records with an inconclusive call do not appear. Activity calls are given as the source filed them. Calls follow the shape of the dose curve; as a rule, active = well fitted inhibition curve with a large enough effect; inconclusive = small, poorly fitted or top-dose-only effect; inactive = flat fitted curve, though single readings scatter. Where a SMILES comes first, the peptide text is derived from it. [ ]: non-standard residue; d: D form. The star is where a group is joined. dPhe(4-Cl) = N[C@H](Cc1ccc(Cl)cc1)C(=O)O; d2Nal = N[C@H](Cc1ccc2ccccc2c1)C(=O)O; AFC = O=c1cc(C(F)(F)F)c2ccc(N*)cc2o1; dCit = NC(=O)NCCC[C@@H](N)C(=O)O; d3Pal = N[C@H](Cc1cccnc1)C(=O)O

What follows are compounds tested on CRL-7250 (assay: Cytotoxic Profiling of Annotated Libraries Using Quantitative High-Throughput Screening (AID 1296008; also: nearly all actives have a fitted effect of over 60% in size)). Details: Five cell lines viability, CellTiter-Glo ATP luminescence, 48-72 h; max response: stronger effect = lower value.
How it was run: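 Compounds were pin-transferred onto cells and incubated 48 or 72 hr at 37 degree Celsius, 95% humidity. CellTiter-Glo was added, plates sat 10 min at room temperature, then ATP-coupled luminescence was imaged as the viability read-out.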
% is scaled to controls: 0 for no effect and ±100 for the full control effect; potency is read from the fitted curve at half-maximal effect.

| SMILES | max response | Potency | outcome |
| --- | --- | --- | --- |
| CC1(C)CC[C@]2(C(=O)O)[C@H](O)C[C@]3(C)C(=CCC4[C@@]5(C)CC[C@H](O[C@@H]6O[C@H](CO[C@@H]7OC[C@H](O)[C@H](O)[C@H]7O[C@@H]7OC[C@@H](O)[C@H](O)[C@H]7O)[C@@H](O)[C@H](O)[C@H]6O[C@@H]6O[C@H](CO)[C@@H](O)[C@H](O)[C@H]6O)C(C)(C)C5CC[C@]43C)[C@@H]2C1 (stereo not given in full) | -10.1% (inactive) |  |  |
| CN[C@H](C(=O)N[C@H](C(=O)N(C)[C@H](/C=C(\C)C(=O)O)C(C)C)C(C)(C)C)C(C)(C)c1ccccc1 |  | 0.0052 µM (active) |  |
| FC(F)(F)c1ccc(Nc2nc(-c3c(C(F)(F)F)nc4ccccn34)cs2)cc1 |  | 5.8 µM (active) |  |
| C=C[C@H]1[C@H](O[C@@H]2O[C@H](CO)[C@@H](O)[C@H](O)[C@H]2O)OC=C(C(=O)OC)[C@H]1CC(=O)O | -13.3% (inactive) |  |  |
| OCC1OC(Oc2cc(O)cc(/C=C/c3ccc(O)cc3)c2)C(O)C(O)C1O (stereo not given) | -6.35% (inactive) |  |  |
| COc1cc(O)cc(C)c1C(=O)OC1C(CO)OC(OC2C(O)C(O)C(O)C(O)C2O)C(O)C1O (stereo not given) | -0.0302% (inactive) |  |  |
| O=C(Nc1ccc(S(=O)(=O)Nc2nccs2)cc1)C(c1ccccc1)c1ccccc1 | -0.59% (inactive) |  |  |
| C=C(C(=O)O)C1CCC2(C)CCC(O)C(C)(O)C2C1 (stereo not given) | -18% (inactive) |  |  |
| CC(=O)O[C@@](C)(C(=O)/C=C/C(C)(C)O)[C@H]1[C@H](O)C[C@@]2(C)[C@@H]3CC=C4[C@@H](C=C(O)C(=O)C4(C)C)[C@]3(C)C(=O)C[C@]12C |  | 2.82 µM (active) |  |
| CC(=O)OC1C(OC(=O)c2ccccc2)C2C(C)(C)CC(=O)CC2(C)C23CCC(C)(C2)C(O)CC13 (stereo not given) | -5.07% (inactive) |  |  |
| COc1cc(/C=C/CO)cc(OC)c1O[C@@H]1O[C@H](CO[C@@H]2O[C@H](CO)[C@@H](O)[C@H](O)[C@H]2O)[C@@H](O)[C@H](O)[C@H]1O | 3.07% (inactive) |  |  |
| CC/C=C/CC1=C(CCCCC(CCC(=O)O)OC(C)=O)CCC1=O (stereo not given) | -18.8% (inactive) |  |  |
| CC(=O)N[C@H](Cc1ccc2ccccc2c1)C(=O)N[C@H](Cc1ccc(Cl)cc1)C(=O)N[C@H](Cc1cccnc1)C(=O)N[C@@H](CO)C(=O)N[C@@H](Cc1ccc(O)cc1)C(=O)N[C@H](CCCNC(N)=O)C(=O)N[C@@H](CC(C)C)C(=O)N[C@@H](CCCN=C(N)N)C(=O)N1CCC[C@H]1C(=O)N[C@H](C)C(N)=O (Ac-[d2Nal][dPhe(4-Cl)][d3Pal]SY[dCit]LRP[dA]-NH2) | -7.92% (inactive) |  |  |
| C[C@H]1CC[C@@]2(OC1)O[C@H]1CC3C4CC[C@H]5C[C@@H](O)[C@H](O)C[C@]5(C)C4=CC(=O)[C@]3(C)[C@H]1[C@@H]2C (stereo not given in full) | -0.885% (inactive) |  |  |
| Cc1cc(C)nc(NS(=O)(=O)c2ccc(NC(=S)NC(=O)COc3ccc(Br)cc3Cl)cc2)n1 | 3.21% (inactive) |  |  |
| CC12CCC3c4ccc(OC5OC(C(=O)O)C(O)C(O)C5O)cc4CCC3C1CCC2O (stereo not given) |  |  | inactive |
| O=C(O)C1CN(Cc2ccc(-c3nc4cc(Cc5ccccc5F)ccc4s3)c(F)c2)C1 | 1.29% (inactive) |  |  |
| CC(C)c1cc2c(c(O)c1O)[C@@]13CCCC(C)(C)[C@@H]1[C@H](OC3=O)C2=O | 0.881% (inactive) |  |  |
| CCCN1CCN(c2ccc(C(=O)NC3(C(=O)NCC#N)CCCCC3)cc2)CC1 | -0.563% (inactive) |  |  |
| CC(=O)C1=CCC2C3CCC4CC(O[C@@H]5O[C@H](CO)[C@@H](O[C@@H]6O[C@@H](C)[C@H](O)[C@@H](O)[C@H]6O)[C@H](O)[C@H]5O[C@@H]5O[C@H](CO)[C@@H](O)[C@H](O)[C@H]5O)CCC4(C)C3CCC12C (stereo not given in full) | -10.3% (inactive) |  |  |

| SMILES | max response | Potency | outcome |
| --- | --- | --- | --- |
| C=C1CC[C@H]2[C@@](C)(CCC(O)[C@@]2(C)CO)[C@@H]1CCC1=CCOC1=O (stereo not given in full) | 0.497% (inactive) |  |  |
| CCn1cc(NC(=S)Nc2cc(Cl)ccc2OC)c(C(N)=O)n1 | -6.99% (inactive) |  |  |
| CC(C(O)/C=C/C(C)(C)O)C1CCC2(C)C3C(=O)C=C4C(CCC(O)C4(C)C)C3(C)CCC12C (stereo not given) | -0.192% (inactive) |  |  |
| CC1CCC2C(C)(C)[C@@H](O)CC[C@]2(C)C12Cc1c(O)cc3c(c1O2)CN(C(CCC(=O)O)C(=O)O)C3=O (stereo not given in full) | -1.01% (inactive) |  |  |
| COc1ccc(C2(O)c3ccccc3NC(=O)C2O)cc1 (stereo not given) | 0.154% (inactive) |  |  |
| CCc1cc(CN2CC(C(=O)O)C2)sc1-c1noc(-c2ccc(Oc3ccccc3)cc2)n1 | -28.8% (inactive) |  |  |
| Cc1nc2sc(C(=O)NCc3ccncc3)c(N)c2c(C)c1Cl | 0.486% (inactive) |  |  |
| COc1cc(N2CCOCC2)ccc1Nc1ncc(Cl)c(Nc2ccccc2NS(C)(=O)=O)n1 | -96.5% (inactive) |  |  |
| CCCn1c(=O)c2[nH]c(-c3ccc(OCC(=O)O)cc3)nc2n(CCC)c1=O | 3.25% (inactive) |  |  |
| CC(C)(C)OC(=O)N1CCC(OCc2nc(-c3ccncc3)no2)CC1 | -15.9% (inactive) |  |  |
| COc1cc(/C=C/C=O)cc(OC)c1O[C@@H]1O[C@H](CO)[C@@H](O)[C@H](O)[C@H]1O | -11.6% (inactive) |  |  |
| CC1CC(=O)C2=C(CCC3(O)C(O)c4c(O)cccc4C(=O)C23O)C1 (stereo not given) | -7.17% (inactive) |  |  |
| C[C@@H]1O[C@@H](OC[C@H]2O[C@@H](Oc3cc(O)cc4c3C(=O)C(O)(Cc3ccc(O)cc3)O4)[C@H](O)[C@@H](O)[C@@H]2O)[C@H](O)[C@H](O)[C@H]1O (stereo not given in full) | 3.09% (inactive) |  |  |
| CCOc1cc(N2CCC(O)CC2)ccc1Nc1ncc2c(n1)N(C1CCCC1)CCC(=O)N2C |  | 6.51 µM (active) |  |
| COc1cc(O)cc(C)c1C(=O)O[C@H]1[C@@H](OC(C)=O)[C@H](n2ccc(=O)[nH]c2=O)O[C@@H]1CO |  |  | inactive |
| CNC(=S)NS(=O)(=O)c1cc(CCNC(=O)c2cc(Cl)ccc2OC)ccc1OC | 3.39% (inactive) |  |  |
| O=C1OCC(c2ccccc2)=C1Cc1ccccc1 | -11.2% (inactive) |  |  |
| O=C(O)/C=C/c1cc2c(cc1O[C@@H]1O[C@H](CO)[C@@H](O)[C@H](O)[C@H]1O)OCO2 | 4.22% (inactive) |  |  |
| CC(=O)N[C@@H](Cc1c[nH]c2ccccc12)C(=O)N[C@@H](CCC(=O)O)C(=O)N[C@@H](Cc1cnc[nH]1)C(=O)N[C@@H](CC(=O)O)C(=O)Nc1ccc2c(C(F)(F)F)cc(=O)oc2c1 (Ac-WEHD-{AFC}) |  |  | inactive |
| Cc1c(NC(=O)c2cc(C(N)=O)nc3cc(F)ccc23)c(C(F)(F)F)nn1Cc1ccc(C#N)cc1 | -21.4% (inactive) |  |  |
